Test results from PubChem BioAssay AID1063 (University of Pittsburgh Molecular Library Screening Center, 2008).
The whole screen tested about 200,000 compounds, of which about 18,000 (9%) were called active. The sample holds actives, similar compounds and a random draw of the others, so the mix is not that of the screen. Unmarked numbers belong to inactive results. No stated cut-off is given here; in the data, active means inhibition above about 50%; inactive means the rest.

assay: Leishmania major promastigote growth inhibition, primary screen (AID 1063); settings: Leishmania major promastigotes, resazurin fluorescence viability; at 10 µM; active compounds read high;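 further: promastigotes grown with compound for 44 hours at 28 °C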

Question: Which inhibition does the source give for `Cc1nn(-c2ncc(C(F)(F)F)cc2Cl)c(=O)n1-c1ccccc1` here?
Answer: The inhibition was -12.9%.

Question: With `COCCNC(=O)/C(C#N)=C/c1cccc(OCc2ccccc2)c1` as the molecule, how does the inhibition read?
Answer: Its inhibition is 47%.

Question: Which inhibition does the source give for `O=C(COc1ccc(Cl)cc1)NCc1nnc(SCC(=O)NCC2CCCO2)o1` (configuration not stated) here?
Answer: The inhibition was -8.43%.

Question: For `O=C(NCc1cccs1)c1cc(-c2ccccn2)nc2ccc(Br)cc12`, which inhibition is on record?
Answer: The inhibition was -5.05%.

Question: For `COc1ccccc1NC(=S)N1CCC(NC(=O)C23CC4CC(CC(C4)C2)C3)CC1`, which inhibition is on record?
Answer: The inhibition was 94.4% (active).

Question: For `COc1ccc(/C=C/C(=O)N2CCCC2)cc1OC`, which inhibition is on record?
Answer: Its inhibition is -1.79%.

Question: For `O=C(NCCCN1CCOCC1)c1ccccc1NS(=O)(=O)c1ccc(F)cc1`, which inhibition is on record?
Answer: Its inhibition is -1.28%.

Question: For `CN(C)c1ccc(/C=N\S(=O)(=O)c2ccccc2)cc1`, which inhibition is on record?
Answer: The inhibition was 51.7% (active).

Question: Which inhibition does the source give for `CCCc1[nH]nc2c1C(c1ccc(Br)s1)C(C#N)=C(N)O2` (configuration not stated) here?
Answer: The inhibition was 100% (active).

Question: With `O=C(CSc1ncnc2c1nnn2Cc1ccc(F)cc1)NC1CCCC1` as the molecule, how does the inhibition read?
Answer: Its inhibition is -6.62%.

Question: With `CCOC(=O)c1c(-c2cccc(N)c2)cn2ccccc12` as the molecule, how does the inhibition read?
Answer: Its inhibition is 0.87%.

Question: With `CN1/C(=C\C(=O)c2oc3ccccc3c2N)C(C)(C)c2ccccc21` as the molecule, how does the inhibition read?
Answer: The inhibition was 5.73%.

Question: For `CSc1cccc(NC(=S)N(Cc2ccccc2)Cc2ccccn2)c1`, which inhibition is on record?
Answer: The inhibition was 17.4%.

Question: With `C/C(=N/O)c1ccc(N2C(=O)C3C4C=CC(C3C2=O)C2C3C(=O)N(c5ccc(/C(C)=N/O)cc5)C(=O)C3C42)cc1` (configuration not stated) as the molecule, how does the inhibition read?
Answer: The inhibition was -0.53%.

Question: With `O=C(Nc1ccc2c(c1)CCC2)c1ccc(Br)s1` as the molecule, how does the inhibition read?
Answer: Its inhibition is 14.6%.

Question: Which inhibition does the source give for `CC(=O)c1c(C)[nH]c(C(=O)OCC(=O)NCCC(C)C)c1C` here?
Answer: Its inhibition is 3.75%.

Question: Which inhibition does the source give for `Cc1cccc(N=C2NN=C(c3c[nH]c4ccccc34)CS2)c1` here?
Answer: The inhibition was 64.9% (active).

Question: With `CC(=O)c1ccc(NC(=O)Nc2ccc([N+](=O)[O-])cc2C)cc1` as the molecule, how does the inhibition read?
Answer: Its inhibition is -1.56%.

Question: Which inhibition does the source give for `O=C(O)c1n[nH]nc1-c1ccccc1` here?
Answer: The inhibition was -4.14%.

Question: With `COc1ccc(/C=C(\C#N)C(=O)NCCCn2ccnc2)cc1` as the molecule, how does the inhibition read?
Answer: The inhibition was 55.7% (active).

Question: Which inhibition does the source give for `COc1ccc(-c2ccc(CCC(=O)O)n2-c2ccc(O)cc2)cc1` here?
Answer: Its inhibition is -1.18%.

Question: Which inhibition does the source give for `Cc1ccc2c(Cl)c(C(=O)NCCCn3ccnc3)sc2c1` here?
Answer: The inhibition was 99.3% (active).

Question: Which inhibition does the source give for `COc1ccc(CN(C)C(C)C(=O)NC2CCCc3ccccc32)cc1` (configuration not stated) here?
Answer: Its inhibition is 10%.

Question: For `O=C(CSc1ncn[nH]1)NCc1ccc2c(c1)OCO2`, which inhibition is on record?
Answer: Its inhibition is -2.48%.

Question: With `O=C(Nc1ccccc1)N(Cc1cccnc1)Cc1ccco1` as the molecule, how does the inhibition read?
Answer: Its inhibition is 4.43%.

Question: With `N#C/C(=C\c1ccccc1C(F)(F)F)C(=O)Nc1ccccc1F` as the molecule, how does the inhibition read?
Answer: The inhibition was 7.15%.

Question: For `CN(C)c1ccc(C2Nc3ccccc3C(=O)N2NS(=O)(=O)c2ccccc2)cc1` (configuration not stated), which inhibition is on record?
Answer: Its inhibition is 3.72%.
